# Source: publication PMC7862700, “An all-to-all approach to the identification of sequence-specific readers for epigenetic DNA modifications on cytosine”
# What was measured:
# Experiment in all cases: DAPPL (digital affinity profiling via proximity ligation, sequencing); 10 mM Tris-HCl pH 7.5, 50 mM NaCl, 1 mM DTT, 4% glycerol, room temperature, 30 min; GST-TFs on glutathione beads, 16-mer random dsDNA library, 0.1% formaldehyde crosslink after washing; high values mean tight binding
# FEV = biological target: T1, FEV (Homo sapiens, UniProt Q99581 1-238); conditions: protein: recombinant; tags: N-terminal GST; dsDNA, one strand shown
# T1 sequence: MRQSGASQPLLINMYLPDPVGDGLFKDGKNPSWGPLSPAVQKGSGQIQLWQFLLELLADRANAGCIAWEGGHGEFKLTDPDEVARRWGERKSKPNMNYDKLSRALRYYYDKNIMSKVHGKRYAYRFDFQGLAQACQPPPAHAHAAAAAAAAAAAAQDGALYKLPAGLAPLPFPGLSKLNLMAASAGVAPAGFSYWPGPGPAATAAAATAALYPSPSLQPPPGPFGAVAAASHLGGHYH
# Summary of the method: (§1)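 Each value of binding signal is a hexamer's read frequency for a factor divided by the same hexamer's frequency in the tag-only sample. Barcoded, bead-captured GST fusions of human transcription factors made in yeast were pooled with that sample and incubated with 200 nmole of a random double-stranded 16-mer DNA library in Tris/NaCl/DTT/glycerol buffer at room temperature for 30 min. Washing, 0.1% formaldehyde crosslinking, proximity ligation, PCR and Illumina NextSeq500 sequencing followed.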
# ETV5 = ETV5 (Homo sapiens, UniProt P41161 1-510); conditions: protein: recombinant; tags: N-terminal GST; dsDNA, one strand shown
# Summary of the method: as §1
# HSF1 = HSF1 (Homo sapiens, UniProt Q00613 1-529); conditions: protein: recombinant; tags: N-terminal GST; chain copies: 3; dsDNA, one strand shown
# Summary of the method: as §1
# SPIC = biological target: T2, SPIC (Homo sapiens, UniProt Q8N5J4 1-248); conditions: protein: recombinant; tags: N-terminal GST; dsDNA, one strand shown
# T2 sequence: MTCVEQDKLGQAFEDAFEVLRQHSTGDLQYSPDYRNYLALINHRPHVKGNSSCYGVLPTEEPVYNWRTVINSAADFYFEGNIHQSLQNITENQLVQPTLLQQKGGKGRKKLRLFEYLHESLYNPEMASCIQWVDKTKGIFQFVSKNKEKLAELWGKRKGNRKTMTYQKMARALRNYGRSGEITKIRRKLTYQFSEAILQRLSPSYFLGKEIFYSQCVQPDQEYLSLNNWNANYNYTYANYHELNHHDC
# Summary of the method: as §1
# ELF4 = ELF4 (Homo sapiens, UniProt Q99607 1-663); conditions: protein: recombinant; tags: N-terminal GST; dsDNA, one strand shown
# Summary of the method: as §1
# ELK4 = biological target: T3, ELK4 (Homo sapiens, UniProt P28324-2 1-405); conditions: protein: recombinant; tags: N-terminal GST; dsDNA, one strand shown
# T3 sequence: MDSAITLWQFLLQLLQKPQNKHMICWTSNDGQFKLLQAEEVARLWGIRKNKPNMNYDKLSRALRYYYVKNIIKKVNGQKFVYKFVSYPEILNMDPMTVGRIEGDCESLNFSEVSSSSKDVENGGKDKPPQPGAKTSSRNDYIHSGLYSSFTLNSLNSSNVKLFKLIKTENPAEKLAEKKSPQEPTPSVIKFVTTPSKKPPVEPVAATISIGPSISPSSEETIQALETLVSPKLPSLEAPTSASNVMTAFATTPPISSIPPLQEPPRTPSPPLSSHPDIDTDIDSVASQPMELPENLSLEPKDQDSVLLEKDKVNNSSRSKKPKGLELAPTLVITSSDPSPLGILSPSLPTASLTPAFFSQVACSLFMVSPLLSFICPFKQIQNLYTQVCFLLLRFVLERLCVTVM
# Summary of the method: as §1
# ETV2 = biological target: T4, ETV2 (Homo sapiens, UniProt O00321 1-342); conditions: protein: recombinant; tags: N-terminal GST; dsDNA, one strand shown
# T4 sequence: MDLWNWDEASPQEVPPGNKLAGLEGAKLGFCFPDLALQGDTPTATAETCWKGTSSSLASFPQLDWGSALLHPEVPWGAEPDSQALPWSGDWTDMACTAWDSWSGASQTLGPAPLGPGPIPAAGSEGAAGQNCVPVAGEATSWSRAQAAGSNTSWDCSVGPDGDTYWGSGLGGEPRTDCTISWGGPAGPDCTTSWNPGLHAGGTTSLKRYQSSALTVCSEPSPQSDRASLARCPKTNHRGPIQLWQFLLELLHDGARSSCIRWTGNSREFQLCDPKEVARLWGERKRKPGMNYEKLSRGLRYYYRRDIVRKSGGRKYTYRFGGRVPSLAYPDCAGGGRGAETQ
# Summary of the method: as §1
# ELF3 = biological target: T5, ELF3 (Homo sapiens, UniProt P78545 1-371); conditions: protein: recombinant; tags: N-terminal GST; dsDNA, one strand shown
# T5 sequence: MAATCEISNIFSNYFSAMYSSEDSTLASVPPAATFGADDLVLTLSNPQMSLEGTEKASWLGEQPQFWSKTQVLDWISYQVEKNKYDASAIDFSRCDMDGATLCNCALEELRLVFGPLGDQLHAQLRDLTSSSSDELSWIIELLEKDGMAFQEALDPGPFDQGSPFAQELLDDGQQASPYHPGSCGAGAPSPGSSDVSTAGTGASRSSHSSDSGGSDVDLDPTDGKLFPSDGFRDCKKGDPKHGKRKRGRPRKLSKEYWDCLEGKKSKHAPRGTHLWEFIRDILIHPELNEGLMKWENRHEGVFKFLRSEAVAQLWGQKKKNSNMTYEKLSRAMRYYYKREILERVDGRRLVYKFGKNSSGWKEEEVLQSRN
# Summary of the method: as §1
# CRX = CRX (Homo sapiens, UniProt O43186 1-299); conditions: protein: recombinant; tags: N-terminal GST; dsDNA, one strand shown
# Summary of the method: as §1
# ETV1 = ETV1 (Homo sapiens, UniProt P50549 1-477); conditions: protein: recombinant; tags: N-terminal GST; dsDNA, one strand shown
# Summary of the method: as §1
# ERF = biological target: T6, ERF (Homo sapiens, UniProt P50548 1-548); conditions: protein: recombinant; tags: N-terminal GST; dsDNA, one strand shown
# T6 sequence: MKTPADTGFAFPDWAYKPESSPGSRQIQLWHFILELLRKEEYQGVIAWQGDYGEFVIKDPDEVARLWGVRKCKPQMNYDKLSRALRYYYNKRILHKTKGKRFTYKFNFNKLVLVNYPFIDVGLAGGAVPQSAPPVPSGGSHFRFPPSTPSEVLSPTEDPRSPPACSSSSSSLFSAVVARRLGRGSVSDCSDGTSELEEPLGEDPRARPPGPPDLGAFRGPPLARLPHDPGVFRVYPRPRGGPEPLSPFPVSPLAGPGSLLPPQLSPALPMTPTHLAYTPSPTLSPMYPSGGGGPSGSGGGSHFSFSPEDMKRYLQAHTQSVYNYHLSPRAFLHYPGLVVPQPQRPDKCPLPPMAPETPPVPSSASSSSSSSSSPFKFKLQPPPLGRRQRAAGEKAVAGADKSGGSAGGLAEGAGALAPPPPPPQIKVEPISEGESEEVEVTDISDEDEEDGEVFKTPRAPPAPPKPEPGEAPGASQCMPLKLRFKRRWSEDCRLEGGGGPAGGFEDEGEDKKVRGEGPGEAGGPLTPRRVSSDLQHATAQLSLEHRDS
# Summary of the method: as §1
# ETV3L = biological target: T7, ETV3L (Homo sapiens, UniProt Q6ZN32 1-361); conditions: protein: recombinant; tags: N-terminal GST; dsDNA, one strand shown
# T7 sequence: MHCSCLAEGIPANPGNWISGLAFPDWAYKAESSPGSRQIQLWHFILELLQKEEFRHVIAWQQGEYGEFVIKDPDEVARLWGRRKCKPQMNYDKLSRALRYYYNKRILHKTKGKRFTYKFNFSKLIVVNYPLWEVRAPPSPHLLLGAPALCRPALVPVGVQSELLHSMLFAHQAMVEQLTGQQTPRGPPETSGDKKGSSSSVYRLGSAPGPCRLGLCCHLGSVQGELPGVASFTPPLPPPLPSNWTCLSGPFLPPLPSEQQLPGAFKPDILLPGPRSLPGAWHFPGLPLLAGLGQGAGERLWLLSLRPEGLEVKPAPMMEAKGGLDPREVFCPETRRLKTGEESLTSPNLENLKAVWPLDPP
# Summary of the method: as §1
# ETS2 = biological target: T8, ETS2 (Homo sapiens, UniProt P15036 1-469); conditions: protein: recombinant; tags: N-terminal GST; dsDNA, one strand shown
# T8 sequence: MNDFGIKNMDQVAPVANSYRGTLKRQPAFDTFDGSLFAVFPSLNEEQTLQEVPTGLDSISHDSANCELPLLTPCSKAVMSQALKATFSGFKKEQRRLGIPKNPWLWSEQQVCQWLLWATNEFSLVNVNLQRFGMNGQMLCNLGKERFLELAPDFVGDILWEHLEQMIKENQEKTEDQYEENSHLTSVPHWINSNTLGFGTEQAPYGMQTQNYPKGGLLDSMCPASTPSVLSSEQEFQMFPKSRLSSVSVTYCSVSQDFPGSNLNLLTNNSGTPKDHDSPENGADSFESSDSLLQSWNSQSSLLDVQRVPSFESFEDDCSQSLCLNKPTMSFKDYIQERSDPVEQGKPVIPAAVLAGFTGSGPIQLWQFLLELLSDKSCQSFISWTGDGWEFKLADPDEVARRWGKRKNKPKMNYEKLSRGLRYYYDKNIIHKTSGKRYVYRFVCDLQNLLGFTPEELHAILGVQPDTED
# Summary of the method: as §1
# SPDEF = biological target: T9, SPDEF (Homo sapiens, UniProt O95238 1-335); conditions: protein: recombinant; tags: N-terminal GST; dsDNA, one strand shown
# T9 sequence: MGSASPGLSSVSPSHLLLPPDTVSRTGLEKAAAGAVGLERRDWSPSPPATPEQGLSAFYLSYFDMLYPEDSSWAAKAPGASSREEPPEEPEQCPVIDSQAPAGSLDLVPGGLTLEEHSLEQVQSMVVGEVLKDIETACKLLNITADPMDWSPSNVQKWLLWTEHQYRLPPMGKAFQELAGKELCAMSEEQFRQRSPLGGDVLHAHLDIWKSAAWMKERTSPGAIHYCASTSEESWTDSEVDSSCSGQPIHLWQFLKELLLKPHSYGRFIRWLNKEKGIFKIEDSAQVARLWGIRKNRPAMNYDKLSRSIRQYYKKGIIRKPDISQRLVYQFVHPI
# Summary of the method: as §1
# ETV7 = biological target: T10, ETV7 (Homo sapiens, UniProt Q9Y603 1-341); conditions: protein: recombinant; tags: N-terminal GST; dsDNA, one strand shown
# T10 sequence: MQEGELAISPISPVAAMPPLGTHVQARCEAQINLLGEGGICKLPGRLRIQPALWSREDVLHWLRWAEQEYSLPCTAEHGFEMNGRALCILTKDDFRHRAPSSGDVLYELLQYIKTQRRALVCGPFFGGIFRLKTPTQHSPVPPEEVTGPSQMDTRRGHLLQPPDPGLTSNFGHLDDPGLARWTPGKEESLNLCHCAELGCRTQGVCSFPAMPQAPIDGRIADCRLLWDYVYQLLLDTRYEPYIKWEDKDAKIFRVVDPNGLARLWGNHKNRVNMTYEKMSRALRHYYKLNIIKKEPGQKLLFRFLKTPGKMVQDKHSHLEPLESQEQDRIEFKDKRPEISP
# Summary of the method: as §1
# ELF5 = biological target: T11, ELF5 (Homo sapiens, UniProt Q9UKW6-2 1-255); conditions: protein: recombinant; tags: N-terminal GST; dsDNA, one strand shown
# T11 sequence: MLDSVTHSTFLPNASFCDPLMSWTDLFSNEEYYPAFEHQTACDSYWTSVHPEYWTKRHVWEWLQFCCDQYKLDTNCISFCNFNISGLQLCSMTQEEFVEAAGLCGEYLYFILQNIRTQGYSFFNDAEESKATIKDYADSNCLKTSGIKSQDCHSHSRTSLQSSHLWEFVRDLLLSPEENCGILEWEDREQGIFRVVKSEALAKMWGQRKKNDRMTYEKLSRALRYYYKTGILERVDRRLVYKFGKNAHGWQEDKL
# Summary of the method: as §1
# ETV3 = biological target: T12, ETV3 (Homo sapiens, UniProt P41162-2 1-143); conditions: protein: recombinant; tags: N-terminal GST; dsDNA, one strand shown
# T12 sequence: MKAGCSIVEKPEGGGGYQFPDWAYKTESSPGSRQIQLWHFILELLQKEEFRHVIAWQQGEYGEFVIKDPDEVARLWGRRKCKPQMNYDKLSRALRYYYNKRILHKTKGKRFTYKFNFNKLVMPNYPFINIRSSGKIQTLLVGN
# Summary of the method: as §1
# ETV6 = ETV6 (Homo sapiens, UniProt P41212 1-452); conditions: protein: recombinant; tags: N-terminal GST; dsDNA, one strand shown
# Summary of the method: as §1
# Sequence of CRX (O43186 whole entry): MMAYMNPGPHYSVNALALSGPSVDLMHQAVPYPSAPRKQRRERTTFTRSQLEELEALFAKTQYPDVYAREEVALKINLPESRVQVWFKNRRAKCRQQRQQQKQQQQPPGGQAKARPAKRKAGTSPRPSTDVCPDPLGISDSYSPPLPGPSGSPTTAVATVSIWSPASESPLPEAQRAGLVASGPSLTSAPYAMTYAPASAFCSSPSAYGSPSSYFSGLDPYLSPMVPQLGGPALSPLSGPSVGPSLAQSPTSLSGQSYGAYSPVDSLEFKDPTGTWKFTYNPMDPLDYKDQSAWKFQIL
# Sequence of ETV6 (P41212 whole entry): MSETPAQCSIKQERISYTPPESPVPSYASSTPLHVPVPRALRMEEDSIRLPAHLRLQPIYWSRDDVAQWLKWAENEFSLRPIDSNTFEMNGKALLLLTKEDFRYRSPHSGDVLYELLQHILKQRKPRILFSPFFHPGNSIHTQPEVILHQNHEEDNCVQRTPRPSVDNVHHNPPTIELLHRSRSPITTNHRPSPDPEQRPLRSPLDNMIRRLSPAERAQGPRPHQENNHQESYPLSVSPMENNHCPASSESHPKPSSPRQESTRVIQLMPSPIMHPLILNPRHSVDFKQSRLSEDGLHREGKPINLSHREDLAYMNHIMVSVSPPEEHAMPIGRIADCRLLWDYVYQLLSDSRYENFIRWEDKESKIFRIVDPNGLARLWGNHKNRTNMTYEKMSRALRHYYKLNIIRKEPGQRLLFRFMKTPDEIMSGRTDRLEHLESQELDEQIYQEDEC
# Sequence of ETV1 (P50549 whole entry): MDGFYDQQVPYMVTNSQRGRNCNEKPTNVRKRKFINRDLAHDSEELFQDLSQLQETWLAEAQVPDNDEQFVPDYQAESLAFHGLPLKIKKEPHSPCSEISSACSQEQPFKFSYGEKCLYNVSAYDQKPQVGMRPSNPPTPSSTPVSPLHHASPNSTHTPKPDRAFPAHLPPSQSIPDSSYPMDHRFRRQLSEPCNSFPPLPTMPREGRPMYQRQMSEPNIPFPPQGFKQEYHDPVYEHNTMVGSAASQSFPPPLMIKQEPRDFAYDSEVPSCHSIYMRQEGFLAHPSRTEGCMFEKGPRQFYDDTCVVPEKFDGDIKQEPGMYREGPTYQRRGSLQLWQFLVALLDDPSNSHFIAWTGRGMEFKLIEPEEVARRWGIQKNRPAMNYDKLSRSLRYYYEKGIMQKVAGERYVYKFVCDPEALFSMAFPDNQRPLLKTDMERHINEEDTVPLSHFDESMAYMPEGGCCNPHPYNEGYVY
# Sequence of ELF4 (Q99607 whole entry): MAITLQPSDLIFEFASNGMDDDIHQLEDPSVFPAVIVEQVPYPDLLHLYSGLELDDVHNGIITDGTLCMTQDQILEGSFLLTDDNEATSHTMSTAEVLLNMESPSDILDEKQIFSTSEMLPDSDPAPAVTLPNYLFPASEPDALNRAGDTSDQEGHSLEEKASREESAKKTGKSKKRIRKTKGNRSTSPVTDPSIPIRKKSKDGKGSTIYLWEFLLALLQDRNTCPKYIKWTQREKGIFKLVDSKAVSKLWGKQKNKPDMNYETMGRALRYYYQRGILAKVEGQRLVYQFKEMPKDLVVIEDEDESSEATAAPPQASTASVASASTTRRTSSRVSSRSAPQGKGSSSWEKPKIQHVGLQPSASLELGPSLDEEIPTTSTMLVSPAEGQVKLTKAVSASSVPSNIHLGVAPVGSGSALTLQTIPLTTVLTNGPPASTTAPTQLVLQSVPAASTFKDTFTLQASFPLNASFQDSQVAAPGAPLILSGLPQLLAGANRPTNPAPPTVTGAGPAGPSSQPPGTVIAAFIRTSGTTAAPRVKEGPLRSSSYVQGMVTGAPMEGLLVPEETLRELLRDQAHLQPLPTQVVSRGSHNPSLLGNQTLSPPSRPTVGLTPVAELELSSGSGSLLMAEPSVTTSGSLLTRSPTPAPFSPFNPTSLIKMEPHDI
# Sequence of HSF1 (Q00613 whole entry): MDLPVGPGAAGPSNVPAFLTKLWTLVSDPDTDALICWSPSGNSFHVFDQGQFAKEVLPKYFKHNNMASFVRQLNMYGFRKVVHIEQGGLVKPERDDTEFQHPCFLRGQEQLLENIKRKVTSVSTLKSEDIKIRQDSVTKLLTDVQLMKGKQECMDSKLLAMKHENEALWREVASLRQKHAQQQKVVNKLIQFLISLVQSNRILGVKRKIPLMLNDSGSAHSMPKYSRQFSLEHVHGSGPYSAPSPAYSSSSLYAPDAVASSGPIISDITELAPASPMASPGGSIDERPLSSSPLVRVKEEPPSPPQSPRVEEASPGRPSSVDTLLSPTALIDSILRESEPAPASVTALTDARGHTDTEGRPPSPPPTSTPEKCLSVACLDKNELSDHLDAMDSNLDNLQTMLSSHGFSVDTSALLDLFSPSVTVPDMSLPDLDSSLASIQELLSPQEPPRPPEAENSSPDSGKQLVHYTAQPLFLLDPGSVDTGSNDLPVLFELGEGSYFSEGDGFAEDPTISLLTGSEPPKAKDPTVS
# Sequence of ETV5 (P41161 whole entry): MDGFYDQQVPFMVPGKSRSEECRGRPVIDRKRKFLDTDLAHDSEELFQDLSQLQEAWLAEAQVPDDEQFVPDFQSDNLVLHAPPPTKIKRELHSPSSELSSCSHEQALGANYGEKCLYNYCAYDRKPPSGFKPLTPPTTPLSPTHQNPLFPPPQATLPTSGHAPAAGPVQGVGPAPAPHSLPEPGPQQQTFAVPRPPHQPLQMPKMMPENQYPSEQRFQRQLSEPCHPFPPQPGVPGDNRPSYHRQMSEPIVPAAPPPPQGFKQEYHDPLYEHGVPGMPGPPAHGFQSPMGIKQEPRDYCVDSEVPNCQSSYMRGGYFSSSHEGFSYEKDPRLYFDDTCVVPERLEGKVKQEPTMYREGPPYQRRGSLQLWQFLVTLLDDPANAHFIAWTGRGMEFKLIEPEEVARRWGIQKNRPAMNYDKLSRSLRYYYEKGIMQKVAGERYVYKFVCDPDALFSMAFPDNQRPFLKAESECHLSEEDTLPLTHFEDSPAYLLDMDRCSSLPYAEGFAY
sequence,measurement,setting,value
AACACT,binding signal,FEV,"1.26 fold enrichment (6-mer frequency, TF over GST control)"
same,binding signal,ETV5,"1.28 fold enrichment (6-mer frequency, TF over GST control)"
same,binding signal,HSF1,"1.18 fold enrichment (6-mer frequency, TF over GST control)"
same,binding signal,SPIC,"1.52 fold enrichment (6-mer frequency, TF over GST control)"
same,binding signal,ELF4,"1.3 fold enrichment (6-mer frequency, TF over GST control)"
same,binding signal,ELK4,"1.29 fold enrichment (6-mer frequency, TF over GST control)"
same,binding signal,ETV2,"1.26 fold enrichment (6-mer frequency, TF over GST control)"
same,binding signal,ELF3,"1.23 fold enrichment (6-mer frequency, TF over GST control)"
same,binding signal,CRX,"1.14 fold enrichment (6-mer frequency, TF over GST control)"
same,binding signal,ETV1,"1.25 fold enrichment (6-mer frequency, TF over GST control)"
same,binding signal,ERF,"1.21 fold enrichment (6-mer frequency, TF over GST control)"
same,binding signal,ETV3L,"1.3 fold enrichment (6-mer frequency, TF over GST control)"
same,binding signal,ETS2,"1.37 fold enrichment (6-mer frequency, TF over GST control)"
same,binding signal,SPDEF,"1.22 fold enrichment (6-mer frequency, TF over GST control)"
same,binding signal,ETV7,"1.32 fold enrichment (6-mer frequency, TF over GST control)"
same,binding signal,ELF5,"1.34 fold enrichment (6-mer frequency, TF over GST control)"
same,binding signal,ETV3,"1.29 fold enrichment (6-mer frequency, TF over GST control)"
same,binding signal,ETV6,"1.4 fold enrichment (6-mer frequency, TF over GST control)"
